Test results as given in publication PMC7862700, “An all-to-all approach to the identification of sequence-specific readers for epigenetic DNA modifications on cytosine”.

biological target: T1, ETV2 (Homo sapiens, UniProt O00321 1-342); test: DAPPL (digital affinity profiling via proximity ligation, sequencing); 10 mM Tris-HCl pH 7.5, 50 mM NaCl, 1 mM DTT, 4% glycerol, room temperature, 30 min; GST-TFs on glutathione beads, 16-mer random dsDNA library, 0.1% formaldehyde crosslink after washing; high values mean tight binding; conditions: protein: recombinant; tags: N-terminal GST; dsDNA, one strand shown
T1 sequence: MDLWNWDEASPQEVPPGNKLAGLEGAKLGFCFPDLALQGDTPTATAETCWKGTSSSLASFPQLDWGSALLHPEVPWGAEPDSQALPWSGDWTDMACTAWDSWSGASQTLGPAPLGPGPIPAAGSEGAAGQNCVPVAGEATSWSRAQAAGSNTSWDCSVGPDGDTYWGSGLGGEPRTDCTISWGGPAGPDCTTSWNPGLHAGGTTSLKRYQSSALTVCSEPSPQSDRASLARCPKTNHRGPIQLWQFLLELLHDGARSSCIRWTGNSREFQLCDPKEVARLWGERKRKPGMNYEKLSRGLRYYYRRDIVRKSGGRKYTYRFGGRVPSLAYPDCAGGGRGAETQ
Procedure, shortened: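 After expression in yeast as GST fusions, human transcription factors were bound to glutathione beads, DNA-barcoded and mixed with a tag-only sample. The pools were incubated with 200 nmole of a 16-mer random double-stranded DNA library in Tris/NaCl/DTT/glycerol buffer (30 min, room temperature), washed and crosslinked with 0.1% formaldehyde. Proximity ligation with BsaI/T4 ligase ran for 1 h at 37 °C, before PCR amplification and sequencing on an Illumina NextSeq500. Binding signal is a hexamer's read frequency for a factor divided by its frequency for the tag-only sample.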

Question: CGTACA was tested. Which binding signal did it give?
Answer: The binding signal was 1.36 fold enrichment (6-mer frequency, TF over GST control).

Question: For ACTGCG, which binding signal is on record?
Answer: The binding signal was 1.42 fold enrichment (6-mer frequency, TF over GST control).

Question: For AGATGC, which binding signal is on record?
Answer: The binding signal was 1.01 fold enrichment (6-mer frequency, TF over GST control).

Question: For GTTCAA, which binding signal is on record?
Answer: The binding signal was 1.05 fold enrichment (6-mer frequency, TF over GST control).

Question: Which binding signal does the source give for TGACAT here?
Answer: Its binding signal is 1.18 fold enrichment (6-mer frequency, TF over GST control).

Question: With CCGGAA as the sequence, how does the binding signal read?
Answer: The binding signal was 5.1 fold enrichment (6-mer frequency, TF over GST control).

Question: How did the binding signal turn out when GTCTCT was run?
Answer: Its binding signal is 1.24 fold enrichment (6-mer frequency, TF over GST control).

Question: For CGACAT, which binding signal is on record?
Answer: Its binding signal is 1.26 fold enrichment (6-mer frequency, TF over GST control).

Question: How did the binding signal turn out when AACGAC was run?
Answer: The binding signal was 1.04 fold enrichment (6-mer frequency, TF over GST control).

Question: How did the binding signal turn out when GACCTG was run?
Answer: The binding signal was 1.45 fold enrichment (6-mer frequency, TF over GST control).

Question: With CGACCA as the sequence, how does the binding signal read?
Answer: Its binding signal is 1.35 fold enrichment (6-mer frequency, TF over GST control).

Question: With GGAACT as the sequence, how does the binding signal read?
Answer: The binding signal was 1.89 fold enrichment (6-mer frequency, TF over GST control).

Question: How did the binding signal turn out when ACTCAC was run?
Answer: Its binding signal is 1.24 fold enrichment (6-mer frequency, TF over GST control).

Question: For GTACAT, which binding signal is on record?
Answer: Its binding signal is 1.22 fold enrichment (6-mer frequency, TF over GST control).

Question: Which binding signal does the source give for ATGTGG here?
Answer: The binding signal was 1.28 fold enrichment (6-mer frequency, TF over GST control).

Question: GAACCC was tested. Which binding signal did it give?
Answer: The binding signal was 1 fold enrichment (6-mer frequency, TF over GST control).

Question: How did the binding signal turn out when GGAAAA was run?
Answer: The binding signal was 1.22 fold enrichment (6-mer frequency, TF over GST control).

Question: Which binding signal does the source give for ATGTAC here?
Answer: Its binding signal is 1.39 fold enrichment (6-mer frequency, TF over GST control).

Question: Which binding signal does the source give for ATGGAC here?
Answer: The binding signal was 1.33 fold enrichment (6-mer frequency, TF over GST control).

Question: Which binding signal does the source give for TTCCGT here?
Answer: The binding signal was 1.88 fold enrichment (6-mer frequency, TF over GST control).

Question: How did the binding signal turn out when GTGCTC was run?
Answer: Its binding signal is 1.16 fold enrichment (6-mer frequency, TF over GST control).

Question: GTCTTC was tested. Which binding signal did it give?
Answer: The binding signal was 1.22 fold enrichment (6-mer frequency, TF over GST control).

Question: With GCAACT as the sequence, how does the binding signal read?
Answer: The binding signal was 1.04 fold enrichment (6-mer frequency, TF over GST control).

Question: How did the binding signal turn out when GTTCCC was run?
Answer: Its binding signal is 1.12 fold enrichment (6-mer frequency, TF over GST control).

Question: How did the binding signal turn out when TCTGTC was run?
Answer: Its binding signal is 1.19 fold enrichment (6-mer frequency, TF over GST control).

Question: For TGGCAC, which binding signal is on record?
Answer: Its binding signal is 1.24 fold enrichment (6-mer frequency, TF over GST control).

Question: Which binding signal does the source give for AACACG here?
Answer: The binding signal was 1.07 fold enrichment (6-mer frequency, TF over GST control).

Question: Which binding signal does the source give for GAAGTT here?
Answer: Its binding signal is 1.58 fold enrichment (6-mer frequency, TF over GST control).

Question: For ACCTCG, which binding signal is on record?
Answer: Its binding signal is 1.28 fold enrichment (6-mer frequency, TF over GST control).

Question: How did the binding signal turn out when CCGGCA was run?
Answer: The binding signal was 1.28 fold enrichment (6-mer frequency, TF over GST control).

Question: With ACCGTC as the sequence, how does the binding signal read?
Answer: Its binding signal is 1.29 fold enrichment (6-mer frequency, TF over GST control).

Question: For TGCCTG, which binding signal is on record?
Answer: Its binding signal is 1.2 fold enrichment (6-mer frequency, TF over GST control).

Question: With ATGTGC as the sequence, how does the binding signal read?
Answer: The binding signal was 1.11 fold enrichment (6-mer frequency, TF over GST control).

Question: Which binding signal does the source give for CCTGCA here?
Answer: Its binding signal is 1.22 fold enrichment (6-mer frequency, TF over GST control).

Question: With CAGGAA as the sequence, how does the binding signal read?
Answer: Its binding signal is 1.6 fold enrichment (6-mer frequency, TF over GST control).

Question: TGCCCC was tested. Which binding signal did it give?
Answer: Its binding signal is 1.21 fold enrichment (6-mer frequency, TF over GST control).

Question: Which binding signal does the source give for TAGGAA here?
Answer: Its binding signal is 1.2 fold enrichment (6-mer frequency, TF over GST control).

Question: For TGTCTC, which binding signal is on record?
Answer: The binding signal was 1.26 fold enrichment (6-mer frequency, TF over GST control).

Question: Which binding signal does the source give for GTTTGA here?
Answer: Its binding signal is 1.22 fold enrichment (6-mer frequency, TF over GST control).
